JMJD2E inh: qHTS Assay for Inhibitors of Human Jumonji Domain Containing 2E (JMJD2E); JMJD2E catalytic domain, FDH-coupled NADH fluorescence (FDH is formaldehyde dehydrogenase); 1.6% of 230,000 active; Potency, µM (top dose mostly 57.1 µM), inactives show at the highest dose activity change, negative = inhibition, usual class: inhibitors; Lysine-specific demethylase 4E (Homo sapiens), B2RXH2;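 further: potency means the concentration at half of the fitted maximal effect; 0% = wells with enzyme and -100% = buffer wells without enzyme; nearly all actives have a fitted effect of over 50% in size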
ALDH1A1 inh: qHTS Assay for Inhibitors of Aldehyde Dehydrogenase 1 (ALDH1A1) | Aldehyde dehydrogenase 1A1 (Homo sapiens), P00352 | 7.3% of 220,000 active | Potency, µM (titrated, usually from 75.3 µM), for the others: top-dose activity, negative = inhibition, actives largely listed as inhibitors | Purified ALDH1A1, NADH fluorescence, propionaldehyde substrate;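 further: potency means the concentration at half of the fitted maximal effect; plate controls were no enzyme wells and a reference inhibitor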
Target sequence (P00352 whole entry, looked up): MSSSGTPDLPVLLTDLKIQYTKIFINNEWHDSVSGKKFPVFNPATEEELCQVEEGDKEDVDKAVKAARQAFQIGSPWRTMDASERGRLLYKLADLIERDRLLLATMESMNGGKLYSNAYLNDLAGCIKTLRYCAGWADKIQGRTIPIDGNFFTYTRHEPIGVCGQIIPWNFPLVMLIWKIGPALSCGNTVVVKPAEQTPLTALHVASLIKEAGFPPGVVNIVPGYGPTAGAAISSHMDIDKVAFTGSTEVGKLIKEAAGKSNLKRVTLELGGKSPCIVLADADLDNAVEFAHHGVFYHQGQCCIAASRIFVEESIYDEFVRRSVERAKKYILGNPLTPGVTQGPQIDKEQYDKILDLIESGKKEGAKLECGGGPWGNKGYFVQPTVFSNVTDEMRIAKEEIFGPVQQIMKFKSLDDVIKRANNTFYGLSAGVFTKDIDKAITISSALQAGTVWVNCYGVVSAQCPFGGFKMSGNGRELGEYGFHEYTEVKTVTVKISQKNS
PNC assembly inh: High Content Assay for Compounds that inhibit the Assembly of the Perinucleolar Compartment. PC3M PTB-GFP, PNC prevalence imaging, 16 h; stronger effect = lower value. activity change (PNC), negative = inhibition, % at 10 µM. 3.1% of 140,000 active. AID 2417, 2010;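 active means readout at or below -70, meaning at least 70% loss of cells showing the perinucleolar compartment, a nuclear body marking cancer cells; inconclusive means readout between -30 and a set limit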;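 further: plate controls were DMSO wells for no effect and camptothecin positive control wells for full effect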
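Compounds are pinned in duplicate onto adhered PC3M cells stably expressing GFP-tagged PTB and incubated 16 h at 37 C. Cells are then fixed, nuclei stained with Hoechst, and PNC-positive cells counted.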
HPGD block: qHTS Assay for Inhibitors of HPGD (15-Hydroxyprostaglandin Dehydrogenase); 15-hydroxyprostaglandin dehydrogenase [NAD(+)] (Homo sapiens), P15428; purified HPGD, NADH fluorescence kinetic, PGE2 substrate; Potency, µM, for inactives: at the highest dose activity change, negative = inhibition, most hits filed as inhibitors; 4.3% of 150,000 active; AID 894, 2007; further: potency means the concentration at half of the fitted maximal effect
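20 nM HPGD preincubated 15 min at room temperature with compound in 50 mM Tris-HCl pH 8, 0.01% Tween 20. Started with 1 mM NAD+ and 30 uM prostaglandin E2; NADH fluorescence (360/450 nm) read 5 times over 30-s intervals, last minus first.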
Starred values were filed as active, the others as inactive; [ ] = remark or other dose. An excerpt weighted towards active compounds, which were near 11% of everything screened. Unless noted, the call rests on the fitted dose curve; in most records, active means well fitted inhibition curve with a large enough effect (not every such curve was filed as active); inconclusive means small, poorly fitted or top-dose-only effect, or another doubt; inactive means no such curve, though single readings can be large or run the other way. Unless noted, on the % scale 0 is the no-effect control and ±100 the full control effect.

How did O=C(CC1NCCNC1=O)Nc1ccc([N+](=O)[O-])cc1 (centres undefined) do in these assays?
JMJD2E inh: 0.9%; ALDH1A1 inh: -9.1%

What do the screens show for `CN(C)CCOc1cccc(Cl)c1`?
JMJD2E inh: 22.4µM*; ALDH1A1 inh: -9.2%; PNC assembly inh: -11.6; HPGD block: -4.8%

Results for CC(=O)N1CCCc2cc(S(=O)(=O)NC(C(=O)NC(C)c3ccccc3)C(C)C)ccc21 (centres undefined) ?
JMJD2E inh: 8.1%; ALDH1A1 inh: 3.16µM*; PNC assembly inh: inconclusive; HPGD block: -4.3%

How did NC(=O)c1sc2nc3c(c(-c4ccco4)c2c1N)CCCC3 do in these assays?
JMJD2E inh: -0.4%

Results for O=C(Cc1cccc2ccccc12)Nc1ccc(-c2cc3ccccc3oc2=O)cc1 ?
JMJD2E inh: inconclusive; ALDH1A1 inh: inconclusive; PNC assembly inh: -82.9*; HPGD block: inconclusive

What do the screens show for `Cc1ccc(C#N)cc1`?
ALDH1A1 inh: 31.6µM*; HPGD block: 2.6%

What do the screens show for `CCN(CC)S(=O)(=O)c1ccc(N2CCOCC2)c(NS(=O)(=O)c2ccc(C)c(C)c2)c1`?
JMJD2E inh: -5.6%; ALDH1A1 inh: 0.891µM*; PNC assembly inh: -4.1; HPGD block: -5.2%

What do the screens show for `Cc1nn(-c2ccccc2)c(Cl)c1/C=C1\SC(=S)N(CCCCCC(=O)O)C1=O`?
JMJD2E inh: 0.6%

How did Cn1cccc1CC(=O)N/N=C/C=C/c1ccco1 do in these assays?
JMJD2E inh: 3.8%; ALDH1A1 inh: 2.9%; PNC assembly inh: inconclusive; HPGD block: 15.8µM*

What do the screens show for `CCCN(CCC)C(=O)CSc1nc2n[nH]c(C)c2c(=N)n1-c1ccc(OC)cc1`?
JMJD2E inh: 1.1%; ALDH1A1 inh: inconclusive; PNC assembly inh: inconclusive; HPGD block: -28.9%

What do the screens show for `COC(=O)[C@@]1(Cc2ccc(OC)cc2)[C@H]2c3cc(C(=O)N(C)C)n(Cc4ccc(O)c(OC)c4)c3C[C@H]2CN1C(=O)c1ccccc1`?
JMJD2E inh: inconclusive; ALDH1A1 inh: -8.5%; HPGD block: -9.0%

How did CCSC1=C(C#N)C(c2ccc3c(c2)OCO3)C2=C(CCCC2=O)N1 (centres undefined) do in these assays?
JMJD2E inh: 7.0%; ALDH1A1 inh: inconclusive; PNC assembly inh: 1.0; HPGD block: 14.1µM*

How did CC1(C)CC(=O)C2=C(C1)OC(N)=C(C#N)C2C#Cc1ccccc1 (centres undefined) do in these assays?
JMJD2E inh: 5.7%; ALDH1A1 inh: 1µM*; PNC assembly inh: -16.5; HPGD block: 12.6µM*

How did O=C(O)C1=C/C(=C(/c2ccccc2)c2cc(C(=O)O)c(O)c3ccccc23)c2ccccc2C1=O do in these assays?
ALDH1A1 inh: 9.1%[13.5 µM]; HPGD block: -5.3%

How did CCOC(=O)N1CCN(C(=O)CS(=O)Cc2nc(-c3cccc(C)c3)oc2C)CC1 (centres undefined) do in these assays?
JMJD2E inh: 4.5%; ALDH1A1 inh: inconclusive; PNC assembly inh: -28.3; HPGD block: -4.0%

What do the screens show for `O=C(Oc1csc(=S)n1C(=O)c1ccccc1)c1ccccc1`?
JMJD2E inh: -34.4%; ALDH1A1 inh: 3.16µM*; PNC assembly inh: 4.7; HPGD block: 4.47µM*

Results for COc1ccc(C(=O)NC(=S)Nc2nnn(C)n2)cc1 ?
JMJD2E inh: -4.4%; ALDH1A1 inh: 11.2µM*; PNC assembly inh: -8.4; HPGD block: -29.6%

How did CCc1ccc(-n2c(C)cc(/C=N/NC(=O)OC)c2C)cc1 do in these assays?
JMJD2E inh: 10µM*; ALDH1A1 inh: inconclusive; PNC assembly inh: -6.1; HPGD block: -9.8%

Results for COc1ccc(-c2csc(C)n2)cc1 ?
JMJD2E inh: -1.3%; ALDH1A1 inh: 5.7%; PNC assembly inh: -20.2; HPGD block: -4.0%

How did Cc1nn2c(N)c(C#N)cnc2c1-c1ccccc1 do in these assays?
JMJD2E inh: inconclusive; ALDH1A1 inh: -2.2%; PNC assembly inh: -81.8*; HPGD block: -4.3%

What do the screens show for `O=C(CSc1nc2sc3c(c2c(=O)n1-c1ccccc1)CCCC3)NCc1ccco1`?
JMJD2E inh: inconclusive; ALDH1A1 inh: inconclusive; PNC assembly inh: 53.3; HPGD block: -21.5%

Results for CCOC(=O)C1(Cc2cccc(Cl)c2)CCCN(CCO)C1 (centres undefined) ?
JMJD2E inh: 0.1%; ALDH1A1 inh: 2.0%

How did CCCCCCOc1ccc(C(CC(N)=O)C(=O)O)cc1 (centres undefined) do in these assays?
JMJD2E inh: -2.8%; ALDH1A1 inh: -0.4%

Results for Cc1cc(Cn2cnc3c2C[C@@H](C(=O)O)N(C(=O)C(c2ccccc2)c2ccccc2)C3)ccc1N(C)C ?
JMJD2E inh: inconclusive; ALDH1A1 inh: inconclusive; HPGD block: -7.5%

Results for c1ccc(SCCOCCN2CCc3ccccc3C2)cc1 ?
JMJD2E inh: 0.6%; ALDH1A1 inh: 6.2%; PNC assembly inh: inconclusive; HPGD block: 2.8%

What do the screens show for `Cc1ccc(S(=O)(=O)N2CCN(c3nccnc3C#N)CC2)cc1`?
JMJD2E inh: -12.2%

How did CCOC(=O)c1sc2nc(SCC#N)n(CCCN3CCCC3=O)c(=O)c2c1C do in these assays?
JMJD2E inh: -0.7%; ALDH1A1 inh: 0.794µM*; PNC assembly inh: inconclusive; HPGD block: inconclusive

Results for CC(C)(C)c1nc[nH]c(=O)c1Br ?
JMJD2E inh: 3.6%; ALDH1A1 inh: 4.1%; PNC assembly inh: -28.1; HPGD block: inconclusive

How did CC(C)=CCN1CCN(Cc2cc(F)ccc2-n2nc(C)cc2C)CC1CCO (centres undefined) do in these assays?
JMJD2E inh: 8.1%; ALDH1A1 inh: 8.1%

What do the screens show for `O=Cc1cccc(OC(=O)c2ccc(Cl)cc2Cl)c1`?
JMJD2E inh: 2.6%; ALDH1A1 inh: -14.1%; PNC assembly inh: 47.9; HPGD block: 15.8µM*

How did COc1ccc(Cl)cc1NC(=S)NCc1ccc(S(N)(=O)=O)cc1 do in these assays?
JMJD2E inh: -1.5%; ALDH1A1 inh: 17.2%; PNC assembly inh: 32.7; HPGD block: -7.1%

How did O=c1cnc2cnc(Oc3ccccc3)nc2n1CCc1ccccc1 do in these assays?
ALDH1A1 inh: inconclusive; HPGD block: -7.1%

What do the screens show for `CCOC(=O)C1(CCCc2ccccc2)CCN(C(=O)CCc2cnccn2)CC1`?
JMJD2E inh: 0.7%; ALDH1A1 inh: 3.98µM*

What do the screens show for `CC1(C)CNC(=O)c2sc(N3CCCCC3)nc2C1`?
JMJD2E inh: 0.8%; ALDH1A1 inh: -6.4%; PNC assembly inh: inconclusive; HPGD block: -13.5%

Results for CSc1cccc(NC(=O)C2(S(=O)(=O)c3ccc(C)cc3)CC2)c1 ?
JMJD2E inh: 6.1%; ALDH1A1 inh: -0.6%

How did CC(C)C1NC(=O)[C@H](CCCCN)NC(=O)[C@@H](Cc2c[nH]c3ccccc23)NC(=O)[C@H](Cc2ccc(O)cc2)NC(=O)[C@H](C)N(C)C(=O)[C@H](Cc2ccccc2)NC1=O (some centres undefined) do in these assays?
JMJD2E inh: 6.5%; ALDH1A1 inh: -11.9%; HPGD block: 4.1%
